Measurements published in PubChem BioAssay (Tox21).
Where “and” joins values, the source holds several entries; their conditions need not be identical. Equal values may be shown once. Inconclusive results are not listed. The source holds several records for some structures; these can differ, active in one and inactive in another. Calls of active or inactive are those of the source. Unless noted, the call rests on the fitted dose curve.

Tests used:
[1] = Nuclear factor erythroid 2-related factor 2/antioxidant responsive element (Nrf2/ARE) small molecule agonists: qHTS cell viability counter screen in human keratinocytes (AID 1919968; active means well fitted curve in the direction sought with a large enough effect in the repeat runs; an effect the other way counts as inactive or inconclusive; further: nearly all actives have a fitted effect of over 55% in size)
Summary of the method: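 Viability counter-screen: KeratinoSens reporter cells, DMSO-delivered compounds, 23 h at 37 C, CellTiter-Fluor fluorescence.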

[2] = Nuclear factor erythroid 2-related factor 2/antioxidant responsive element (Nrf2/ARE) small molecule agonists: luciferase reporter gene qHTS assay in human keratinocytes (AID 1919969); further: nearly all actives have a fitted effect of over 35% in size; further: potency means the concentration at half of the fitted maximal effect
[3] = molecular target: Gonadotropin-releasing hormone receptor (Homo sapiens) (UniProt P30968); assay: Human gonadotropin-releasing hormone receptor (GnRHR) small molecule agonists, calcium flux assay in GnRHR-HEK293 cells (AID 1920063); further: nearly all actives have a fitted effect of over 35% in size
Summary of the method: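 Tox21-format agonist screen using human GnRHR-expressing HEK293 cells and a fluorescent calcium dye; kinetic 3-min fluorescence reading after compound addition, 15-point concentration series run in triplicate.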

[4] = molecular target: KiSS-1 receptor (Homo sapiens) (UniProt Q969F8); assay: Human kisspeptin (KISS1R) small molecule agonists, calcium flux assay in KISS1R-HEK293 cells (AID 1920064; active means well fitted curve in the direction sought with a large enough effect in the repeat runs; an effect the other way counts as inactive or inconclusive)
Summary of the method: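 Intracellular calcium mobilization in KISS1R-HEK293 cells was recorded by fluorescence (Ex/Em 480/540) for 3 min following compound addition to cells pre-loaded 1 h with calcium dye.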

[5] = G protein-coupled receptor (GPCR) small molecule agonists, calcium flux assay: HEK293 wild type cell line counter screen (AID 1920065)
Summary of the method: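 In this agonist-mode screen, ATP is the positive control and DMSO the vehicle. Cells grow 18 h before a 1 h dye incubation at 37 C; signal is taken at Ex/Em 480/540 over 3 min.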

[6] = p53 small molecule agonists, cell-based qHTS assay with human liver microsomes: qHTS cell viability counter screen (AID 1963579); further: nearly all actives have a fitted effect of over 45% in size; further: potency means the concentration at half of the fitted maximal effect
Summary of the method: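 Cytotoxicity counter screen: p53RE-bla, 4,000 cells/well; 5 h settle, 37 C/5% CO2; cpd + HLM 0.5 mg/mL + NADPH 0.5 mg/mL (final); 16 h, 37 C; CellTiter-Glo, 30 min RT, luminescence.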

[7] = p53 small molecule agonists, cell-based qHTS assay with rat liver microsomes: qHTS cell viability counter screen (AID 1963580); further: nearly all actives have a fitted effect of over 45% in size
Summary of the method: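 p53RE-bla HCT-116 cells (4,000/well) rested 5 h at 37 C, then given Tox21 compounds in DMSO with rat liver microsomes (0.5 mg/mL final) plus NADPH (0.5 mg/mL final) for 16 h at 37 C. Viability read by CellTiter-Glo luminescence after 30 min at room temperature.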

[8] = p53 small molecule agonists, cell-based qHTS assay: qHTS cell viability counter screen (AID 1963581); further: nearly all actives have a fitted effect of over 45% in size
Summary of the method: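 Compounds are pinned onto HCT-116 p53RE-bla cells and left 16 h at 37 C. Following the reporter FRET read, ATP is quantified by CellTiter-Glo luminescence after 30 min at room temperature.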

[9] = cAMP Responsive Elements (CRE) small molecule agonists, cell-based qHTS assay (AID 1963590)
Summary of the method: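 FRET-based beta-lactamase readout (LiveBLAzer B/G, 2 h RT) quantified CRE activation in HEK 293T CRE-bla cells after 3 h treatment with DMSO-dissolved compounds.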

[10] = cAMP Responsive Elements (CRE) small molecule antagonists, cell-based qHTS assay (AID 1963591; active means well fitted inhibition curve with a large enough effect in the signal ratio in the repeat runs, not every such curve was filed as active; the % refers to the signal ratio)
Summary of the method: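 qHTS in CRE-bla HEK 293T cells: compound in DMSO, then 0.25 uM NKH477 (final), 3 h at 37 °C/5% CO2; beta-lactamase FRET read-out after 2 h substrate incubation.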

[11] = molecular target: Beta-2 adrenergic receptor (Homo sapiens) (UniProt P07550); assay: Adrenergic beta2 receptor (ADRB2) small molecule antagonists, cell-based qHTS assay (AID 1963592); further: series mostly up to about 92 µM; nearly all actives have a fitted effect of over 50% in size
Summary of the method: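 Cells (CHO, stable ADRB2 overexpression) incubated 18-20hr at 37C; compounds added from DMSO; agonist mix (1nM isoproterenol, 100uM IBMX, 25uM Ro-20-1724) added; 0.5hr RT; d2-cAMP and anti-cAMP-cryptate added; 1hr RT; 665/615 nm read.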

[12] = molecular target: Beta-2 adrenergic receptor (Homo sapiens) (UniProt P07550); assay: Adrenergic beta2 receptor (ADRB2) small molecule agonists, cell-based qHTS assay (AID 1963593);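 further: CHO cells stably overexpressing human ADRB2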
Summary of the method: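 CHO cells stably over-expressing ADRB2 were plated overnight at 37C, then dosed with compounds plus a stimulation mix containing 100uM IBMX and 25uM Ro-20-1724 for 0.5hr at room temperature. cAMP was measured by HTRF competition, 1hr.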

[13] = molecular target: D(2) dopamine receptor (Homo sapiens) (UniProt P14416); assay: Dopamine D2 receptor (DRD2) small molecule agonists, cell-based qHTS assay (AID 1963594); further: nearly all actives have a fitted effect of over 35% in size
Summary of the method: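 HEK293 cells stably expressing DRD2 were cultured 24 h at 37 C, then given Ro20-1724 (0.1 mM final) and compounds for 10 min at room temperature. NKH477 (200nM) was then added for 30 min. cAMP was read by HTRF.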

[14] = molecular target: D(2) dopamine receptor (Homo sapiens) (UniProt P14416); assay: Dopamine D2 receptor (DRD2) small molecule antagonists, cell-based qHTS assay (AID 1963595; active means well fitted inhibition curve with a large enough effect in the signal ratio in the repeat runs, with a control signal flat; the % refers to the signal ratio)
Summary of the method: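 Antagonist mode in DRD2-HEK293 cells: after compound addition with 0.1 mM Ro20-1724, cells received quinpirole (12 nM) and NKH477 (200 nM) for 30 min at room temperature; HTRF cAMP read after 1 h detection.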

[15] = molecular target: 5-hydroxytryptamine receptor 2A (Homo sapiens) (UniProt P28223); assay: 5-hydroxytryptamine receptor 2A (HTR2A) small molecule antagonists, cell-based qHTS assay (AID 1963586); further: nearly all actives have a fitted effect of over 45% in size
Summary of the method: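 Antagonist-mode intracellular calcium assay: DOI (4 nM) added after 5 min compound pre-incubation at room temperature to dye-loaded HTR2A-CHO cells. Fluorescence followed for 3 min, sampled every second.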

[16] = molecular target: 5-hydroxytryptamine receptor 2A (Homo sapiens) (UniProt P28223); assay: 5-hydroxytryptamine receptor 2A (HTR2A) small molecule agonists, cell-based qHTS assay (AID 1963587); further: nearly all actives have a fitted effect of over 30% in size
Summary of the method: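 HTR2A-CHO cells, plated 18 h at 37 C/5% CO2, dye-loaded 1 h at 37 C; compounds in DMSO added by pin tool (agonist mode). Intracellular calcium flux read as kinetic fluorescence on FDSS over 2 min at 1 s intervals.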

[17] = molecular target: Muscarinic acetylcholine receptor M1 (Homo sapiens) (UniProt P11229); assay: Cholinergic receptor muscarinic 1 (CHRM1) small molecule antagonists, cell-based qHTS assay (AID 1963588); further: nearly all actives have a fitted effect of over 40% in size
Summary of the method: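 CHRM1-CHO calcium-flux assay, antagonist mode. Cells were seeded 18 h, dye-loaded 1 h at 37 C and given compound for 5 min at RT, then acetylcholine was added at 50nM. FDSS fluorescence was read 3 min; 15 concentrations, three runs.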

[18] = molecular target: Muscarinic acetylcholine receptor M1 (Homo sapiens) (UniProt P11229); assay: Cholinergic receptor muscarinic 1 (CHRM1) small molecule agonists, cell-based qHTS assay (AID 1963589); further: nearly all actives have a fitted effect of over 35% in size
Summary of the method: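 Stable CHRM1-CHO cells (human receptor) were incubated 18 h, dye-loaded for 1 h at 37 C and exposed to test compounds for agonist activity, with calcium-dependent fluorescence followed kinetically.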

[19] = p53 small molecule agonists, cell-based qHTS assay with rat liver microsomes (AID 1963578)
Summary of the method: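 Cells carrying a p53 response element–beta-lactamase reporter were plated and rested 5 h, then dosed with compound in DMSO plus rat liver microsomes and NADPH, each at 0.5 mg/mL final. After 16 h at 37 C, LiveBLAzer substrate was added for 2 h.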

[20] = p53 small molecule agonists, cell-based qHTS assay (AID 1963582; active means well fitted activation curve with a large enough effect in the signal ratio in the repeat runs, not every such curve was filed as active; the % refers to the signal ratio)
Summary of the method: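 Agonist activity was scored from beta-lactamase FRET fluorescence in p53RE-bla cells treated 16 h at 37 C with compounds in DMSO, substrate incubation being 2 h at room temperature.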

Measured: Potency

Beta-2 adrenergic receptor (Homo sapiens), sequence (P07550 whole entry, looked up): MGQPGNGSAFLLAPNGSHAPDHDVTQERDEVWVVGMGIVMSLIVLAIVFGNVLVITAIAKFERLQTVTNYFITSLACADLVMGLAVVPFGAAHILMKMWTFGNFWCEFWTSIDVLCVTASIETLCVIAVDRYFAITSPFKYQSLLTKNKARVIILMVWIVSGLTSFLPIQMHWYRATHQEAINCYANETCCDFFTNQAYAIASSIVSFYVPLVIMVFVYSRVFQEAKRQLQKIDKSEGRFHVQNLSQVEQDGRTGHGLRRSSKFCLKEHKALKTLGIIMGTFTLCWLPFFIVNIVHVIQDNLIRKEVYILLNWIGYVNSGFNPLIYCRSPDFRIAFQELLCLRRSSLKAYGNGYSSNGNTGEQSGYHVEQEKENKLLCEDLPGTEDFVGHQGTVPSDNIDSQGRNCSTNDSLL
KiSS-1 receptor (Homo sapiens), sequence (Q969F8 whole entry, looked up): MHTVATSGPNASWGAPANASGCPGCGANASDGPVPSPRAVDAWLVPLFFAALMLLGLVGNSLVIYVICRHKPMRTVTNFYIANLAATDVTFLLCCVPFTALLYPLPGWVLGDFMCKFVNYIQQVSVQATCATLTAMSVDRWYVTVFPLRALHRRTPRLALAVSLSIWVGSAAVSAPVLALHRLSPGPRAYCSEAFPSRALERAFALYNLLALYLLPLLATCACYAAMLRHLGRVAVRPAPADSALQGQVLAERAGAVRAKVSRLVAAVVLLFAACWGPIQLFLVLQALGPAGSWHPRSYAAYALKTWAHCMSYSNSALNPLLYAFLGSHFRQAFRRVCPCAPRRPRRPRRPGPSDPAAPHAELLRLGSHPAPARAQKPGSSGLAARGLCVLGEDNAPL
5-hydroxytryptamine receptor 2A (Homo sapiens), sequence (P28223 whole entry, looked up): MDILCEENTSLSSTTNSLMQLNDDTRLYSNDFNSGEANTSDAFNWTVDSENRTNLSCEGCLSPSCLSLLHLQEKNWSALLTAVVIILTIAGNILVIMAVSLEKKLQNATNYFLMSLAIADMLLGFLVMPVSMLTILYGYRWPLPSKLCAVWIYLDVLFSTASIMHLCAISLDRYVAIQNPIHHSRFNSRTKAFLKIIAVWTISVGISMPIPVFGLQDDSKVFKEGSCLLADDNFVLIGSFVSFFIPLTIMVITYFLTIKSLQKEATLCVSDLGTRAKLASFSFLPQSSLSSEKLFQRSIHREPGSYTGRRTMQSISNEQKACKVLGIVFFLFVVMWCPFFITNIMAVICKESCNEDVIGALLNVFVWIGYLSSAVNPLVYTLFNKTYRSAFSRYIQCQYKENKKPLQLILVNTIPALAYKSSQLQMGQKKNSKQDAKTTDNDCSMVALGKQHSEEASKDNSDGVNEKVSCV
Muscarinic acetylcholine receptor M1 (Homo sapiens), sequence (P11229 whole entry, looked up): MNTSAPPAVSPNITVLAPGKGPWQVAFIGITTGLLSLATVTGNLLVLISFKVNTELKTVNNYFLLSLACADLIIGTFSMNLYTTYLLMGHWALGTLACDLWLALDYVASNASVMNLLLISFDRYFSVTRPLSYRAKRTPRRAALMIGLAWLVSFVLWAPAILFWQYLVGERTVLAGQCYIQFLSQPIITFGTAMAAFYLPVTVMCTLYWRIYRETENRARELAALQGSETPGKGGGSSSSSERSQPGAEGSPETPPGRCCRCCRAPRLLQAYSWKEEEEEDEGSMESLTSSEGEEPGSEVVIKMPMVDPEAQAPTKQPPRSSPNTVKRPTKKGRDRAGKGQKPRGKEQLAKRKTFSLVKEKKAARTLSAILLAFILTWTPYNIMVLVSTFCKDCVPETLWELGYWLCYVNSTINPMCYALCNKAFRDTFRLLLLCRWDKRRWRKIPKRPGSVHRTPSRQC
D(2) dopamine receptor (Homo sapiens), sequence (P14416 whole entry, looked up): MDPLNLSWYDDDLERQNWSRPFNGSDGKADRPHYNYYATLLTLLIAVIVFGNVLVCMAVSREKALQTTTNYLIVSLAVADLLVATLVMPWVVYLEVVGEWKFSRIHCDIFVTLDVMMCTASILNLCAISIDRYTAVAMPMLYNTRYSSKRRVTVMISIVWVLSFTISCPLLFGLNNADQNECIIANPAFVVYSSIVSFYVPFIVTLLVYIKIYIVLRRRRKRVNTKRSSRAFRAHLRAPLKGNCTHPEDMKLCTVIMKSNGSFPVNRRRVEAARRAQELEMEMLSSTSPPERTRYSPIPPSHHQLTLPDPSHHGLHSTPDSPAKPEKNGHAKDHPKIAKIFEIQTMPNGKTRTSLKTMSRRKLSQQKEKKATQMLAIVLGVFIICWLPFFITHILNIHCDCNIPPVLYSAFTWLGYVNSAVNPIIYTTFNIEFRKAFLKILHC
Gonadotropin-releasing hormone receptor (Homo sapiens), sequence (P30968 whole entry, looked up): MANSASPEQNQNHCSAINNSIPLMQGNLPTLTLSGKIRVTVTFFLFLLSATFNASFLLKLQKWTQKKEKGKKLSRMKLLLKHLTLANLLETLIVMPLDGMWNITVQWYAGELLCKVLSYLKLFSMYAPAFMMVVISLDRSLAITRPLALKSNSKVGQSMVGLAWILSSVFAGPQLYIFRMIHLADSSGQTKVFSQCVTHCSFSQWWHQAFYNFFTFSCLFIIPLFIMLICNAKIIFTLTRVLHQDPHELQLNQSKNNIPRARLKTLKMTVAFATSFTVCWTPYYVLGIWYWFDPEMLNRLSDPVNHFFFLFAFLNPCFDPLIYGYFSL

c1ccc2[nH]c(-c3cscn3)nc2c1
active: [2] 27.3 µM and 6.68 µM
inactive: [1] | [3] | [4] | [5] | [6] | [7] | [8] | [9] | [10] | [11] | [12] | [13] | [14]

Cc1occc(=O)c1O
inactive: [1] | [2] | [3] | [4] | [5] | [6] | [7] | [8] | [15] | [16] | [17] | [18] | [9] | [10] | [11] | [12] | [13] | [14]

COc1ccc(NC(C)=O)cc1N
inactive: [1] | [2] | [3] | [4] | [5] | [6] | [7] | [8] | [15] | [16] | [17] | [10] | [11] | [14]

CCCCCCCCCCCCCCCCO
inactive: [1] | [2] | [3] | [4] | [5] | [6] | [7] | [8] | [15] | [16] | [17] | [18] | [9] | [11] | [12] | [13] | [14]

COc1ccc2[nH]cc(CCNC(C)=O)c2c1
inactive: [1] | [2] | [3] | [4] | [5] | [19] | [7] | [8] | [9] | [10] | [11] | [12] | [13] | [14]

OC1C(O)C(O)C(O)C(O)C1O (stereo unspecified)
inactive: [1] | [2] | [3] | [4] | [5] | [6] | [7] | [8] | [15] | [16] | [17] | [18] | [9] | [10] | [11] | [12] | [13] | [14]

CCCCC/C=C\C/C=C\CCCCCCCC(=O)OC
inactive and 51.3 µM (active): [6]
active: [2] 27 µM and 68.6 µM
inactive: [1] | [3] | [4] | [5] | [7] | [8] | [20] | [15] | [16] | [17] | [18] | [9] | [10] | [11] | [13] | [14]

Cc1ccc(C(=O)O)o1
inactive: [1] | [2] | [3] | [4] | [5] | [6] | [7] | [8] | [15] | [16] | [17] | [18] | [9] | [10] | [11] | [12] | [13] | [14]

CC(C)C(=O)Nc1ccc([N+](=O)[O-])c(C(F)(F)F)c1
inactive: [1] | [2] | [3] | [4] | [5] | [6] | [7] | [8] | [10] | [11] | [12] | [13] | [14]

CC(C)[C@@H]1CC[C@@H](C)C[C@H]1O
inactive: [1] | [2] | [3] | [4] | [5] | [6] | [7] | [8] | [15] | [16] | [17] | [18] | [9] | [10] | [11] | [12] | [13]

O=C1NC(=O)C(c2ccccc2)(c2ccccc2)N1
inactive: [1] | [2] | [3] | [4] | [5] | [6] | [7] | [8] | [9] | [10] | [11] | [12] | [13] | [14]

C=CC(C)CCCC(C)(C)O (stereo unspecified)
inactive: [1] | [2] | [3] | [4] | [5] | [19] | [7] | [8] | [20] | [15] | [16] | [17] | [18] | [9] | [10] | [11] | [12] | [13] | [14]

COc1cc(O)c(C(=O)c2ccccc2)cc1S(=O)(=O)O
inactive: [1] | [2] | [3] | [4] | [5] | [6] | [7] | [8] | [15] | [16] | [17] | [18] | [9] | [10] | [11] | [12] | [13] | [14]

O=C(Oc1ccccc1)c1ccccc1O
inactive: [1] | [3] | [4] | [5] | [7] | [8] | [15] | [16] | [17] | [18] | [9] | [10] | [12] | [13] | [14]
inactive and 40.8 µM (active): [6]
inactive and 68.6 µM (active): [2]

CCCCC(C=O)CC (stereo unspecified)
inactive: [1] | [2] | [3] | [4] | [5] | [6] | [7] | [8] | [15] | [16] | [17] | [18] | [9] | [11] | [12] | [13] | [14]

CCCOCC(C)O (stereo unspecified)
inactive: [1] | [2] | [3] | [4] | [5] | [6] | [7] | [15] | [16] | [17] | [18] | [9] | [10] | [11] | [12] | [13] | [14]

Cc1ccc(C)c(OCCCC(C)(C)C(=O)O)c1
inactive: [1] | [2] | [3] | [4] | [5] | [6] | [7] | [8] | [10] | [11] | [12] | [13] | [14]
